Only a selection was taken, and hits are over-represented in it overall.
Shiga inhibitor – Shiga toxin inhibition; 290,000 compounds, 9.2% hits; Vero cells, Shiga toxin protein synthesis inhibition reporter; AID 2315; inhibition, % at 38.7 µM; in the data active means inhibition mostly above about 28%, no sharp cut-off; inactive means mostly below about 43%; further: 0% is about no effect
Cycloheximide cs – counter-screen hit for Shiga toxin inhibitors, cycloheximide; 300,000 compounds, 12% hits; cell reporter, cycloheximide protein synthesis inhibition counterscreen; AID 2314; max response, %; in the data active means max response mostly above about 13%, no sharp cut-off; inactive means mostly below about 14%; further: read at 38.3 µM for the half of the compounds with a filed dose; 0% is about no effect
RE007 growth inh – less growth of the S. pombe RE007 Vpr strain. S. pombe RE007 Vpr strain, BacTiter-Glo ATP luminescence, 24 h. AID 651644. 360,000 compounds, 0.21% hits. Potency, µM (doses to about 92.2 µM), without a hit: at the top dose activity change, negative = less growth, actives largely listed as inhibitors; active means well fitted falling curve with a large enough effect; inconclusive means small, poorly fitted or top-dose-only effect; inactive means no such curve, though single readings can be large or run the other way; further: potency means the concentration at half of the fitted maximal effect; on the % scale 0 is the no-effect control and ±100 the full control effect; nearly all actives have a fitted effect of over 50% in size
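Fission yeast strain RE007, carrying one chromosomally integrated HIV-1 vpr copy, was seeded at OD 0.01 in PMG+AL medium with 23 nL pinned compound. After 24 h at 30 °C and 99% humidity, viability was read by BacTiter-Glo luminescence.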
FBPA Giardia inh – blocks Giardia fructose-bisphosphate aldolase activity; 290,000 compounds, 0.71% hits; purified Giardia FBPA; A8B2U2; Potency, µM (highest dose often 59.6 µM), inactives show at the highest dose activity, negative = inhibition, most hits filed as inhibitors; further: potency means the concentration at half of the fitted maximal effect; on the % scale 0 is the no-effect control and ±100 the full control effect; nearly all actives have a fitted effect of over 55% in size
Target sequence (A8B2U2 whole entry, looked up): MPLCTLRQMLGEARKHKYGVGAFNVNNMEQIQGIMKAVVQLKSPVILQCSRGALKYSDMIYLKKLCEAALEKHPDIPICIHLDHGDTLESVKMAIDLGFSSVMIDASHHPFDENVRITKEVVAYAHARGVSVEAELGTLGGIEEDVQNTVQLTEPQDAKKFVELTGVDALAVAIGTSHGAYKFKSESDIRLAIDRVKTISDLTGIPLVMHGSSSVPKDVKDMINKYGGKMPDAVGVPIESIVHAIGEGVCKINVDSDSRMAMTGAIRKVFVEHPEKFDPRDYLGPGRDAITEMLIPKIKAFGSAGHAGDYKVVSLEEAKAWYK
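40 nM FBPA preincubated 10 min at RT with compound (up to 57.5 uM final), then substrate plus GAPDH/TPI/NAD/arsenate coupling and diaphorase/resazurin added. Fluorescence read after 20 min at RT, 525/598 nm.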
Tb PYK inh – T. brucei pyruvate kinase inhibition. TbPYK enzyme, Kinase-Glo Plus ATP luminescence, 45 min. Potency, µM (titrated, usually from 76.8 µM), inactives show at the highest dose activity, negative = inhibition, most hits filed as inhibitors. 410,000 compounds, 0.12% hits; further: potency means the concentration at half of the fitted maximal effect; on the % scale 0 is the no-effect control and ±100 the full control effect; nearly all actives have a fitted effect of over 50% in size
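Quantitative HTS: titrated library compounds versus trypanosomal pyruvate kinase in TEA buffer (pH 7.2) containing KCl, MgCl2, BSA and Tween-20. Reactions were initiated with ADP, 130 uM final. Kinase-Glo Plus luminescence was read after 45 min at RT.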
LmPK inh – blocks Leishmania mexicana pyruvate kinase activity; Potency, µM (doses to about 57.5 µM), for the others: at the top dose activity change, negative = inhibition, usual class: inhibitors; purified LmPK, Kinase-Glo ATP luminescence, 1 h; 290,000 compounds, 0.37% hits; further: potency means the concentration at half of the fitted maximal effect; on the % scale 0 is the no-effect control and ±100 the full control effect
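0.1 nM LmPK, 0.5 mM PEP, 0.1 mM ADP; 50 mM imidazole pH 7.2, 7 mM MgCl2, 50 mM KCl; 1 h RT. Kinase-Glo luminescence readout, normalized to no-enzyme (full inhibition) and uninhibited wells.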
Numbers without * were called inactive; ? = inconclusive; . = no result given; ! = repeats disagree; [ ] = another dose, or the depositor's remark. Unless noted, the call rests on the fitted dose curve; in most records, active means well fitted curve in the direction sought with a large enough effect; inconclusive means small, poorly fitted or top-dose-only effect, or another doubt; inactive means no such curve, though single readings can be large; an effect the other way counts as inactive or inconclusive.

SMILES	Shiga inhibitor	Cycloheximide cs	RE007 growth inh	FBPA Giardia inh	Tb PYK inh	LmPK inh
CN(C)c1ccc(C(=S)NC2CCCCC2)cc1	69.2*	24.5*	-3.4%	1.7%	-16.3%	3.8%
COc1cc(/C=N\NC(=O)c2ccccc2F)ccc1Oc1ccc([N+](=O)[O-])cn1	36.2	15.8*	-1.8%	-8.6%	-4.6%	1.8%
CN1CCN(C(=S)SCc2nc(N)nc(Nc3ccc(F)cc3)n2)CC1	21.4	18.6*	7.6%	1.9%	0.6%	-0.5%
Cc1ccc(NC(=O)Nc2ccon2)cc1	66.3*	40.1*	-13.3%	1.0%	-18.6%	-11.9%
CCOC(=O)c1ccccc1NC(=O)Cn1c(=O)n(CCCC(=O)NCc2ccc3c(c2)OCO3)c(=O)c2ccccc21	.	.	.	.	-13.4%	.
O=C(NCc1cccs1)c1ccccc1	-1.4	-3.0	11.1%	-0.5%	3.2%	2.2%
CC(=O)c1ccc(NC(=O)C2CCCC2)cc1	1.2	9.4*	-4.6%	-3.5%	1.0%	3.5%
Cc1cc(N2CCN(C)CC2)nc2ccc(NC(=O)c3ccc(Br)o3)cc12	101.3*	26.0*	14.3%	-6.8%	-27.6%	1.0%
C(=C\c1ccccc1)/C=N/Nc1nc(N2CCCCC2)nc(N2CCCCC2)n1	21.9	-1.0	-2.9%	6.8%	3.0%	-0.6%
COc1ccc(Cn2c(C(=O)O)c(CNCCc3ccccc3Cl)c3ccc(C)cc32)cc1	.	.	.	.	3.6%	.
COc1ccc(C(=O)N(C)Cc2ccc(C)o2)cc1OC1CCN(C(C)=O)CC1	-8.3	-1.7	6.7%	-2.8%	-6.7%	0.9%
COc1ccc(C(=O)/C=C/Nc2ccc(S(=O)(=O)Nc3nc(C)cc(C)n3)cc2)c(OC)c1	44.2	1.3	-1.3%	4.7%	1.1%	9.7%
CCCN(C(=O)c1cccs1)c1nnc(-c2ccncc2)s1	56.8*	22.2*	-2.5%	5.3%	-25.7%	-1.3%
C/C(=N\NC(=O)c1cc(Br)ccc1O)c1ccccn1	40.6*	27.7*	-12.8%	-5.1%	4.8%	4.4%
Cc1cccc(NC(=O)c2sc3nc(N)c(C#N)cc3c2N)c1	72.0*	31.3*	-5.7%	-9.0%	-1.7%	0.9%
COc1ccc(NC(=S)NC2CCCCCC2)c(OC)c1	47.7*	-10.4	?	2.9%	8.7%	1.3%
Cc1cccc(N2C(=O)CC(Sc3nnc(C)s3)C2=O)c1 (configuration not stated)	11.1	-1.4	35.5µM*	-0.8%	-12.1%	3.2%
COc1ccccc1CNC(=O)CN1C(=O)CSc2ccc(S(=O)(=O)N(C)C)cc21	.	.	.	.	0.0%	.
CC(/C=N/NC(=O)c1cc(-c2ccc(C)o2)[nH]n1)=C\c1ccccc1	-5.8	-2.4	17.1%	1.8%	-0.9%	2.5%
COc1cc(OC)c(S(=O)(=O)Nc2ccc(C(=O)O)cc2)cc1S(=O)(=O)Nc1ccc(C(=O)O)cc1	10.9	-6.0	5.4%	-12.9%	-15.7%	4.5%
CCCCC/C=C/C=C1/C(=O)C=C[C@@H]1C/C=C\CCCC(=O)O	2.9	12.6	.	-5.3%	.	.
COc1ccc(C(=O)COC(=O)c2cccc(-n3cnnn3)c2)c(OC)c1	.	.	12.2%	.	2.3%	.
O=C1C(=O)c2ccccc2C(O)=C1CC=C(Cl)Cl	.	.	?	.	2.3%	.
Cc1cccc(C)c1Nc1nc2ccccc2o1	-4.2	-3.7	14.0%	0.4%	-0.3%	1.1%
COc1ccc(-c2noc(-c3ccc(Br)o3)n2)cc1OC	6.3	9.8	-9.7%	7.1%	10.3%	0.9%
SMILES	Shiga inhibitor	Cycloheximide cs	RE007 growth inh	FBPA Giardia inh	Tb PYK inh	LmPK inh
Cc1ccc(C)c(OCC(=O)O/N=C(\N)c2cccc([N+](=O)[O-])c2)c1	10.1	-2.1	-16.1%	2.6%	-1.1%	-0.2%
O=C(c1cc(COc2c(F)cccc2F)on1)N1CCC(c2ccccc2Cl)C1 (configuration not stated)	82.0*	50.6*	0.8%	7.0%	-0.8%	6.4%
COc1ccc(NC(=O)Nc2ccc(Br)cn2)cc1	77.4*	20.0	-4.8%	0.2%	7.6%	4.9%
CCCC[C@@H]1C[C@H]1[C@@H](NP(=O)(c1ccccc1)c1ccccc1)c1ccccc1OC	.	.	.	0.5%	.	.
CC1CCc2c(sc(NC(=O)c3cccs3)c2C(=O)O)C1 (configuration not stated)	80.9*	47.3*	?	5.6%	-4.5%	2.9%
Cc1ccc(CCNC(=O)c2cnc3c(C)cccn3c2=O)cc1	.	.	.	.	-1.6%	.
COc1ccccc1CCNC(=O)c1ccc2c(c1)c(C)c(C)n2C	.	.	.	.	-5.7%[15.4 µM]	.
CCOc1ccc(C(=O)Nc2ccccc2OC(F)F)cc1	64.9*	9.8	1.3%	0.3%	-1.1%	1.0%
COc1ccc(NC(=O)c2cc(C3CCCCN3C(=O)c3cc(OC)c(C)c(OC)c3)on2)c(C)c1 (configuration not stated)	.	.	8.0%	.	-7.9%	.
Cc1ccccc1-c1n[nH]nc1C1=CC(=O)C[C@H](c2ccc(F)cc2)C1	.	.	-1.0%	.	-0.2%	.
CC(C)CO/N=C1/C[C@@H](O)[C@@H](O)[C@@H]2[C@H]3C(=O)N(c4ccc(F)cc4F)C(=O)[C@@H]3CC[C@H]12	.	.	.	-3.0%[12.9 µM]	.	.
N#C/C(=C\c1ccc(OC(=O)c2ccc(Br)s2)cc1)c1nc2ccccc2[nH]1	38.5*	22.0*	-15.5%	-0.3%	-11.9%	1.2%
C[C@@H]1C(=O)O[C@H]2[C@H](O)[C@@]34[C@H]5C[C@@H](C(C)(C)C)[C@]36[C@@H](OC(=O)[C@@H]6O)O[C@@]4(C(=O)O5)[C@@]12O	-5.2	1.0	-6.3%	1.4%	1.9%	0.1%
C/C(=C\c1ccccc1)C(=O)Nc1cc(C)on1	98.4*	40.1*	1.8%	2.7%	2.7%	-3.5%
CC(C)(O)C#Cc1ccc(C(=O)NCCC(=O)O)s1	12.7	-3.6	5.9%	2.4%	-2.0%	1.0%
O=C(CSc1nc2ccccc2[nH]1)N/N=C/c1ccncc1	16.2	6.4	2.8%	-8.8%	2.6%	-4.2%
CC(=O)C1=C(c2ccc(Br)cc2)C(=O)c2ccccc2C1=O	27.4	17.1	?	0.281µM*	-5.5%	1.2%
Cc1cc(C(=O)Cn2cnc3ccc(Cl)cc3c2=O)c(C)n1C1CC1	.	.	-2.5%	.	-0.8%	.
COC(=O)[C@]12CCCCC=C1N(Cc1ccccc1)C(=O)[C@H](CC(=O)NCc1ccccc1)C2	.	.	28.0%	.	2.5%	.
C(=N\Nc1ccccc1)/c1ccc(N2CCOCC2)cc1	69.4*	48.5*	144.0%	2.0%	3.3%	-3.0%
CCc1ccc(NC(=O)[C@H](NC(=O)[C@@H]2Cc3ccccc3CN2)c2ccccc2)cc1	19.1	28.4*	-8.4%	.	0.0%	3.5%
Cc1cc2c(C)nc(N/N=C/c3ccc([N+](=O)[O-])cc3)nc2o1	-5.8	-6.0	-21.0%	0.0%	-5.4%	0.4%
O=C(Cc1ccccc1)OCCN1CCCCC1	-2.4	-3.7	-15.4%	1.3%	7.6%	-0.5%

From PubChem BioAssay
